PubChem BioAssay
Active and inactive are the calls of the source. No rule for the calls is given here.

system: Aerobactin synthetase IucA (Klebsiella pneumoniae hvKP1); assay: IucA enzyme inhibition, primary screen, biochemical, Spectrum library (AID 1346200); conditions: malachite green pyrophosphate, A620, at 8 µM, active compounds read low;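 also: 100% = wells without compound and 0% = wells lacking enzyme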

Question: For `CC1=C(/C=C/C(C)=C/C=C/C(C)=C/C=C/C=C(C)/C=C/C=C(C)/C=C/C(=O)[C@]2(C)C[C@@H](O)CC2(C)C)C(C)(C)C[C@H](O)C1`, which activity remaining is on record?
Answer: Its activity remaining is 108% (inactive).

Question: For `CCC(=O)OCC(=O)[C@@]1(OC(=O)CC)[C@@H](C)CC2C3CCC4=CC(=O)C=C[C@]4(C)C3(F)[C@@H](O)C[C@@]21C` (some centres undefined), which activity remaining is on record?
Answer: Its activity remaining is 125% (inactive).

Question: How did the activity remaining turn out when `Cn1c(=O)c2c(ncn2C)n(C)c1=O` was run?
Answer: The activity remaining was 119% (inactive).

Question: Which activity remaining does the source give for `O=c1oc2ccccc2cc1O` here?
Answer: Its activity remaining is 110% (inactive).

Question: `NCCCCN=C(N)N` was tested. Which activity remaining did it give?
Answer: The activity remaining was 123% (inactive).

Question: Which activity remaining does the source give for `O=C(/C=C/c1ccccc1)c1ccc(O[C@@H]2O[C@H](CO)[C@@H](O)[C@H](O)[C@H]2O)cc1O` here?
Answer: Its activity remaining is 116% (inactive).

Question: Which activity remaining does the source give for `CC1=C(/C=C/C(C)=C/C=C/C(C)=C\C(=O)O)C(C)(C)CCC1` here?
Answer: The activity remaining was 116% (inactive).

Question: `CN1CCN(CCC=C2c3ccccc3Sc3ccc(S(=O)(=O)N(C)C)cc32)CC1` was tested. Which activity remaining did it give?
Answer: The activity remaining was 116% (inactive).

Question: Which activity remaining does the source give for `O=C(O[C@@H]1Cc2c(O)cc(O)cc2O[C@@H]1c1cc(O)c(=O)c2c(O)c(O)cc([C@H]3Oc4cc(O)cc(O)c4C[C@H]3OC(=O)c3cc(O)c(O)c(O)c3)c2c1)c1cc(O)c(O)c(O)c1` here?
Answer: Its activity remaining is 108% (inactive).

Question: Which activity remaining does the source give for `COc1ccc(-c2cc(=O)c3c(OC(C)=O)cc(OC(C)=O)cc3o2)cc1` here?
Answer: Its activity remaining is 108% (inactive).

Question: For `CC(C)NCC(O)COc1cccc2[nH]ccc12` (centres undefined), which activity remaining is on record?
Answer: Its activity remaining is 103% (inactive).

Question: For `CCCCC1C(=O)N(c2ccccc2)N(c2ccc(O)cc2)C1=O` (centres undefined), which activity remaining is on record?
Answer: Its activity remaining is 114% (inactive).

Question: How did the activity remaining turn out when `CCOc1nc2cccc(C(=O)OC(C)OC(=O)OC3CCCCC3)c2n1Cc1ccc(-c2ccccc2-c2nn[nH]n2)cc1` (centres undefined) was run?
Answer: The activity remaining was 104% (inactive).

Question: `OCCN1CCN(CCCN2c3ccccc3Sc3ccc(C(F)(F)F)cc32)CC1` was tested. Which activity remaining did it give?
Answer: The activity remaining was 125% (inactive).

Question: Which activity remaining does the source give for `COc1cc(O)cc(OC)c1OC` here?
Answer: Its activity remaining is 104% (inactive).

Question: Which activity remaining does the source give for `CC1CCCC(C)N1NC(=O)c1ccc(Cl)c(S(N)(=O)=O)c1` (centres undefined) here?
Answer: The activity remaining was 121% (inactive).

Question: Which activity remaining does the source give for `CN1CCc2c(c3ccccc3n2Cc2ccccc2)C1` here?
Answer: The activity remaining was 116% (inactive).

Question: `C[C@]12C=CC(=O)C=C1CCC1C2[C@@H](O)C[C@@]2(C)C1CC[C@]2(O)C(=O)CO` (some centres undefined) was tested. Which activity remaining did it give?
Answer: Its activity remaining is 119% (inactive).

Question: `CN(C)CCC=C1c2ccccc2CCc2ccccc21` was tested. Which activity remaining did it give?
Answer: The activity remaining was 110% (inactive).

Question: Which activity remaining does the source give for `CN(C)CCc1c[nH]c2ccc(CS(=O)(=O)N3CCCC3)cc12` here?
Answer: The activity remaining was 128% (inactive).

Question: For `COC1=C(OC)C(=O)C(C/C=C(\C)CC/C=C(\C)CC/C=C(\C)CC/C=C(/C)CC/C=C(\C)CC/C=C(\C)CC/C=C(\C)CC/C=C(\C)CC/C=C(\C)CCC=C(C)C)=C(C)C1=O`, which activity remaining is on record?
Answer: The activity remaining was 93% (inactive).

Question: With `COc1ccc2c(c1)OCC(Cc1ccc(OC)c(OC(C)=O)c1)C2=O` (centres undefined) as the compound, how does the activity remaining read?
Answer: Its activity remaining is 113% (inactive).

Question: With `CC1=C(/C=C/C(C)=C/C=C/C(C)=C/C=C/C=C(C)/C=C/C=C(C)/C=C/C2=C(C)CCCC2(C)C)C(C)(C)CCC1` as the compound, how does the activity remaining read?
Answer: Its activity remaining is 123% (inactive).

Question: Which activity remaining does the source give for `C#C[C@]1(O)CCC2C3CCc4cc(OC)ccc4C3CC[C@@]21C` (some centres undefined) here?
Answer: Its activity remaining is 116% (inactive).

Question: `CO[C@H]1O[C@H](CO)C(O[C@@H]2OC(C(=O)O)[C@@H](O[C@H]3O[C@H](COS(=O)(=O)O)C(O[C@@H]4OC(C(=O)O)[C@@H](O[C@H]5O[C@H](CO)C(O[C@@H]6OC(C(=O)O)[C@@H](O[C@H]7O[C@H](COS(=O)(=O)O)C(O[C@@H]8OC(C(=O)O)=C[C@H](O)C8OS(=O)(=O)O)[C@H](O)[C@H]7NC(C)=O)[C@H](O)[C@H]6O)[C@H](O)[C@H]5NC(C)=O)[C@H](O)[C@H]4O)[C@H](O)[C@H]3NC(C)=O)[C@H](O)[C@H]2O)[C@H](O)[C@H]1NC(C)=O` (some centres undefined) was tested. Which activity remaining did it give?
Answer: Its activity remaining is 92.9% (inactive).

Question: Which activity remaining does the source give for `NS(=O)(=O)c1cc(C2(O)NC(=O)c3ccccc32)ccc1Cl` (centres undefined) here?
Answer: Its activity remaining is 117% (inactive).

Question: Which activity remaining does the source give for `N[C@@H]1[C@@H](O[C@@H]2O[C@H](C(=O)O)[C@@H](O)[C@H](O)[C@H]2O)[C@@H](O)[C@@H](CO)O[C@@H]1O` here?
Answer: Its activity remaining is 100% (inactive).

Question: How did the activity remaining turn out when `S=c1ccss1` was run?
Answer: The activity remaining was 84.5% (inactive).

Question: How did the activity remaining turn out when `NC(=O)c1cnccn1` was run?
Answer: The activity remaining was 102% (inactive).

Question: For `CCCCC1(COC(=O)CCC(=O)O)C(=O)N(c2ccccc2)N(c2ccccc2)C1=O`, which activity remaining is on record?
Answer: The activity remaining was 110% (inactive).

Question: How did the activity remaining turn out when `CC(=O)[C@@]1(O)CCC2C3C=C(Cl)C4=CC(=O)[C@@H]5CC5[C@]4(C)C3CC[C@@]21C` (some centres undefined) was run?
Answer: The activity remaining was 105% (inactive).

Question: `Clc1ccc(C(Cn2ccnc2)OCc2ccsc2Cl)c(Cl)c1` (centres undefined) was tested. Which activity remaining did it give?
Answer: Its activity remaining is 109% (inactive).

Question: With `O=c1cccc2ccc(O)c(O)c2c1O` as the compound, how does the activity remaining read?
Answer: The activity remaining was 86.6% (inactive).

Question: `C[C@]12CCC(=O)C=C1CCC1C2[C@@H](O)C[C@@]2(C)C1CC[C@]2(O)C(=O)COC(=O)CCC(=O)O` (some centres undefined) was tested. Which activity remaining did it give?
Answer: The activity remaining was 123% (inactive).
